Results taken from PubChem BioAssay AID2314 (National Center for Advancing Translational Sciences (NCATS), 2010).
Hit rate of the full screen: of about 300,000 compounds, about 37,000 (12%) were called active. The sample holds actives, similar compounds and a random draw of the others, so the mix is not that of the screen. Cut-off read from the data, not from the text of the source: active = max response mostly above about 13% (no sharp cut-off); inactive = mostly below about 14%.

Test: Cycloheximide Counterscreen for Small Molecule Inhibitors of Shiga Toxin; note: read at 38.3 µM for the half of the compounds with a filed dose; 0% is about no effect
Details: cell reporter, cycloheximide protein synthesis inhibition counterscreen; stronger effect = higher value

Compound	max response
COc1ccc(CC(=O)Nc2ccc(-c3nnc(-c4ccccc4)o3)cc2)cc1	10.6% (active)
O.O.O.O=S(=O)([O-])OC[C@H]1O[C@@H](O[C@]2(COS(=O)(=O)[O-])O[C@H](OS(=O)(=O)[O-])[C@@H](OS(=O)(=O)[O-])[C@@H]2OS(=O)(=O)[O-])[C@H](OS(=O)(=O)[O-])[C@@H](OS(=O)(=O)[O-])[C@@H]1OS(=O)(=O)[O-].[Al]	-3.55% (inactive)
O=C(O)CSCC(=O)Nc1cccc(C(F)(F)F)c1	-6.91% (inactive)
CCc1ccccc1NC1c2ccccc2C(=O)N1c1cccnc1 (stereo not drawn)	1.65% (inactive)
Cc1ccc(SCC(=O)c2cc(C)c(OC(=S)N(C)C)c(C)c2)cc1	26.1% (active)
COc1ccc(/C=N/OCc2ccccc2C#N)c(OC)c1	38% (active)
O=C(Cc1ccc2c(c1)CCCC2)Nc1ccccc1Cl	15.4% (active)
C/C(=N\NC(=O)c1ccc(NS(=O)(=O)c2cccs2)cc1)c1ccc2ccccc2c1	7.4% (inactive)
Cc1ccc(S(=O)(=O)NCC(=O)N2CCOCCOCCOCCOCC2)cc1	-3.49% (inactive)
C=CCc1cc(C)ccc1OCCCn1ccnc1	-0.408% (inactive)
Cc1ccc(CNC(=O)C2(C(F)(F)F)C/C(=C\CCO)CCCO2)o1 (stereo not drawn)	7.26% (inactive)
Clc1ccc(-c2csc(-c3ccncc3)n2)cc1	49.1% (active)
O=C(/C=N/O)Nc1ccccc1	-2.41% (inactive)
Cc1ccccc1OCC(=O)Nc1nnc(S(=O)(=O)N2CCCC2)s1	1.8% (inactive)
CCOC(=O)c1cc2cc3ccccc3cc2oc1=O	21.6% (active)
COC(=O)CSc1nc(C2CC2)nc2ccccc12	-1.2% (inactive)
COc1ccccc1Oc1nc(-c2cccnc2)nc2ccccc12	6.84% (inactive)
CCOC(=O)C(C)n1cnc2c(nnn2-c2cccc(OC)c2)c1=O (stereo not drawn)	35.4% (active)
CN(C)/N=C/c1cn(-c2ccccc2)nc1-c1cccnc1	6.55% (inactive)
Cc1c(CN2CCCC(C(=O)c3cccc(Cl)c3)C2)c(=O)n(-c2ccccc2)n1C (stereo not drawn)	-3.35% (inactive)
COC(=O)c1cc(OC)c(OC)cc1NC(=O)CSc1ccc(C)cc1	-2.51% (inactive)
COCCCNC(=O)Cc1ccc(-n2c(C)nc3cccnc32)cc1	-1.61% (inactive)
CS(=O)(=O)c1ccccc1C(=O)Nc1ccc2sccc2c1	1.56% (inactive)
Cc1cc(=O)[nH]c(SCc2cccc(F)c2)n1	0.752% (inactive)

Compound	max response
O=C(NCc1ccccc1)C(c1ccco1)N(C(=O)c1csnn1)c1ccccc1F (stereo not drawn)	-6.55% (inactive)
Cc1onc(NC(=O)c2ccc([N+](=O)[O-])o2)c1Br	60.9% (active)
O=C(Nn1cnnc1)c1ccc([N+](=O)[O-])cc1	-3.89% (inactive)
Cc1ccc2c(CC(=O)NCc3cccs3)coc2c1	29.3% (active)
N[C@@H](Cc1ccccc1)C(=O)N1CCC(C(=O)NCC(=O)Nc2ccc(F)cc2)CC1	10.8% (inactive)
CC1=NN(Cc2ccccc2)C(=O)/C1=C/c1ccc(N(C)C)cc1	3.72% (inactive)
Cc1ccccc1Nc1c(-c2ccccc2)nc2ncccn12	-1.21% (inactive)
CC(=O)NC(=S)Nc1ccc(NC(=S)NC(=O)c2ccc([N+](=O)[O-])cc2)cc1	10.5% (inactive)
COC(=O)C1C(=O)c2c([nH]c(C(=O)OCCSC)c2C)CC1C (stereo not drawn)	51.7% (active)
O=C(Nc1cc(S(=O)(=O)N2CCOCC2)ccc1Cl)c1cc(=O)c2ccccc2o1	2.68% (inactive)
CCn1cc(C(=O)OCC(=O)Nc2cccc(C)c2)c(=O)c2ccc(C)nc21	-2.42% (inactive)
O=C(Nc1ccccc1C(=O)NCC1CCCO1)c1ccccc1F (stereo not drawn)	14.1% (inactive)
c1ccc2c(NC3C4CC5CC(C4)CC3C5)nc(N3CCOCC3)nc2c1 (stereo not drawn)	-3.82% (inactive)
Cc1ccc(C(=O)Cc2nnc(C)s2)cc1	43.7% (active)
O=C(Nc1ccc2c(c1)OCCO2)C1CCCN(c2ncccn2)C1 (stereo not drawn)	22% (active)
CCCCn1c(-c2cccc(C)c2)nc2cc3[nH]c(=O)c(C(C)C)nc3cc21	8.65% (inactive)
Cc1ccc(S(=O)(=O)N2CCN(C(=O)N3CCOCC3)CC2)c(C)c1	-0.587% (inactive)
O=C(Nc1ccc(F)cc1)C1CCCN(S(=O)(=O)c2ccc(-n3cnnn3)cc2)C1 (stereo not drawn)	-0.989% (inactive)
Cc1ccc(CCNC(=O)c2ccc3nc4ccccc4c(=O)n3c2)cc1	4.5% (inactive)
O=C(O)CCCn1c(=O)c2cccn2c2ccc(F)cc21	-0.924% (inactive)
Cc1ccc(C(=O)c2coc3ccc(O)c(CN(C)C)c23)cc1	-0.656% (inactive)
COCCNC(=O)c1ccc(Cn2c(SCC(=O)NCC3CCCO3)nc3ccc(Br)cc3c2=O)cc1 (stereo not drawn)	-4.2% (inactive)
CC(=O)Nc1ccc(C(=O)Nc2nc(-c3cc(C)n(Cc4ccccc4)c3C)cs2)cc1	-2.65% (inactive)
O=C(CCc1n[nH]c(=O)[nH]c1=O)N/N=C/c1ccc(Br)o1	-9.24% (inactive)

Compound	max response
O=C(CNC1CCCCC1)NCC1(c2ccccc2)CCCC1	-3.76% (inactive)
COc1ccccc1NC(=O)/C=C/C(N)=O	9.83% (inactive)
CN1C(=O)/C(=C\c2ccc(-c3ccccc3)o2)SC1=S	9.37% (active)
COc1ccc(C(=O)NC2CC2)cc1OC1CCN(C/C=C/c2ccccc2)CC1	2.49% (inactive)
Nc1nc(-c2ccccc2)cc(-c2ccccc2)n1	21% (active)
COc1cccc(/C=C2/SC(=S)N(CC(=O)NC3C=CS(=O)(=O)C3)C2=O)c1 (stereo not drawn)	8.26% (inactive)
Cc1nnc(C)c2c(C)n(N)c(C)c12	-2.66% (inactive)
FC(F)(F)C1CCCN(c2nsc3ccccc23)C1 (stereo not drawn)	-4.78% (inactive)
COC(=O)c1sccc1N/N=C(\C)c1ccc(F)c(Cl)c1	7.97% (inactive)
CN(C)N1C(N)=C(C#N)C(c2ccc(Br)cc2)C2=C1CCCC2=O (stereo not drawn)	11.2% (inactive)
CN1CCN(/N=C/c2ccc(C#N)cc2)CC1	24.2% (active)
COc1ccc(/C(O)=C2/C(=O)C(=O)N(CCCN(C)C)C2c2ccccc2)cc1OC (stereo not drawn)	5.45% (inactive)
Cc1nn(-c2ccccc2)c2c1c(C)c(CCC(=O)NCC1CCCO1)c(=O)n2C (stereo not drawn)	-2.56% (inactive)
O=C(NC1CCCC1)C(c1c(F)cccc1Cl)N(C(=O)c1csnn1)C1CC1 (stereo not drawn)	-1.83% (inactive)
C=CCc1cccc2cc(C(=O)OCC)c(=O)oc12	-2.44% (inactive)
COc1ccccc1-c1nnc(NC(=O)c2ccc3ncsc3c2)o1	66.2% (active)
CN1CCN(c2cc3c(cc2F)c(=O)c(C(=O)O)cn3CCF)CC1	-3.38% (inactive)
CC(=NC1CCN(Cc2ccccc2)CC1)c1c(O)[nH]c(=O)[nH]c1=O	-1.74% (inactive)
S=C(NCCCc1cnc[nH]1)NCCCN(Cc1ccc(Cl)c(Cl)c1)c1ccc(Br)cn1	-1.98% (inactive)
O=C(N/N=C/c1ccc(O)cc1)/C(=C/c1ccc([N+](=O)[O-])cc1)NC(=O)c1ccccc1	5.92% (inactive)
COc1cccc(NC(=O)CSc2nnc(Cc3ccc(OC)c(OC)c3)o2)c1	-3.54% (inactive)
COc1cccc(C(=O)c2cc3ccc(O)cc3oc2=O)c1	7.25% (inactive)
COC(=O)c1c(NC(=O)CCCC(=O)O)sc2c1CCCCC2	1.25% (inactive)
O=C(Nc1ccc2c(c1)OCO2)C1CC(c2c(F)cccc2Cl)=NO1 (stereo not drawn)	31.8% (active)

Compound	max response
O=C(COc1ccc(S(=O)(=O)N2CCCCC2)cc1)NCc1ccccn1	0.485% (inactive)
C=CCn1c(SCc2c(C(=O)OC)sc(N)c2C(=O)OC)nnc1-c1ccc(Cl)cc1	-1.63% (inactive)
CCn1c(=O)c(C(=O)NCc2ccc3c(c2)OCO3)c(O)c2ccccc21	-2.8% (inactive)
Cc1ccc(S(=O)(=O)NCCC(=O)Nc2cccc(S(N)(=O)=O)c2)cc1C	-4.85% (inactive)
COCCCNC(=S)N1CCN(c2nc(-c3cccc(OC)c3)cs2)CC1	9.62% (inactive)
Cc1nc(SCC(=O)NC2CCCC2)[nH]c(=O)c1C	0.618% (inactive)
O=C(c1cc(S(=O)(=O)N2CCOCC2)ccc1Cl)N1CCOCC1	-3.17% (inactive)
CCCCCC(O)(CCN1CCCCC1)c1ccccc1 (stereo not drawn)	-2.5% (inactive)
O=C(/C=C/c1ccc(Cl)cc1)Nc1ccc(Br)cn1	14.3% (inactive)
OCCCNc1nccc(-c2cc(Nc3cccc(Cl)c3)ncn2)n1	26.9% (active)
NC(=O)C1CCCN(CC(=O)N2CCN(c3ccccc3)CC2)C1 (stereo not drawn)	-4.9% (inactive)
O=C(Cn1ncc2c3ccccc3n(Cc3ccccc3)c2c1=O)NCCCN1CCOCC1	6.16% (inactive)
Cc1ccc2nc(Nc3ccccc3O)nc(-c3ccccc3)c2c1	0.615% (inactive)
CCC(NC(=O)c1ccccc1NC(=O)c1ccccc1)C(=O)NNC(=O)CSc1nc2ccccc2o1 (stereo not drawn)	16.5% (active)
Cc1ccccc1OCc1nnc(SCC(=O)N2c3ccccc3Sc3ccc(Cl)cc32)o1	-2.04% (inactive)
O=C(Cc1c[nH]c2ccccc12)N/N=C/c1cccc(F)c1	11.5% (inactive)
CN(C)S(=O)(=O)c1ccc(C(=O)NCCN=C2NS(=O)(=O)c3ccccc32)cc1	-3.08% (inactive)
N#Cc1cccc(CN2CCC(=O)N([C@H](CO)c3ccccc3)CC2)c1	-0.681% (inactive)
Cc1ccccc1C(=O)NC(=S)Nc1ccc(N2CCN(C(=O)c3ccccc3)CC2)cc1	-3.14% (inactive)
CC(=O)NC(Cc1c[nH]c2ccccc12)C(=O)NCCc1ccccc1 (stereo not drawn)	-4.02% (inactive)
CC(=O)Nc1cccc(NC(=O)c2c(-c3ccccc3)noc2C)c1	-1.94% (inactive)
